# Source: PubChem (National Center for Advancing Translational Sciences (NCATS))
# The full list was thinned out, with hits kept by preference.
# nsP2pro primary = Primary qHTS for inhibitors of NSP2Pro chikungunya virus (CHIKV). Polyprotein P1234 (Chikungunya virus (strain S27-African prototype)), Q8JUX6. FRET peptide cleavage, nsP2pro, fluorescence 1 h. Potency, µM (titrated, usually from 24.9 µM), for inactives: at the highest dose activity change, negative = inhibition, hits mostly inhibitors. 1.1% of 31,000 active. AID 1964107, 2024; note: nearly all actives have a fitted effect of over 60% in size
#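 Purified recombinant nsP2pro (150 nM final) in 10 mM Tris-HCl pH 8.0 with 0.01% Tween 20 was preincubated 15 min at room temperature with compound (7 concentrations, up to 25 uM). FRET peptide 2 substrate (2.5 uM final) was then added; fluorescence was read after 1 h.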
# nsP2 cell sec = Secondary cell base assay for inhibitors of NSP2Pro Chikungunya virus (CHIKV); shares compounds with nsP2pro primary; cell-based CHIKV nsP2 protease reporter assay; Potency, µM (doses to about 51.1 µM), without a hit: top-dose activity change, negative = inhibition, usual class: inhibitors; 10% of 450 active; AID 1964100, 2024; note: nearly all actives have a fitted effect of over 70% in size
# Target sequence (Q8JUX6 220-798 limits assumed): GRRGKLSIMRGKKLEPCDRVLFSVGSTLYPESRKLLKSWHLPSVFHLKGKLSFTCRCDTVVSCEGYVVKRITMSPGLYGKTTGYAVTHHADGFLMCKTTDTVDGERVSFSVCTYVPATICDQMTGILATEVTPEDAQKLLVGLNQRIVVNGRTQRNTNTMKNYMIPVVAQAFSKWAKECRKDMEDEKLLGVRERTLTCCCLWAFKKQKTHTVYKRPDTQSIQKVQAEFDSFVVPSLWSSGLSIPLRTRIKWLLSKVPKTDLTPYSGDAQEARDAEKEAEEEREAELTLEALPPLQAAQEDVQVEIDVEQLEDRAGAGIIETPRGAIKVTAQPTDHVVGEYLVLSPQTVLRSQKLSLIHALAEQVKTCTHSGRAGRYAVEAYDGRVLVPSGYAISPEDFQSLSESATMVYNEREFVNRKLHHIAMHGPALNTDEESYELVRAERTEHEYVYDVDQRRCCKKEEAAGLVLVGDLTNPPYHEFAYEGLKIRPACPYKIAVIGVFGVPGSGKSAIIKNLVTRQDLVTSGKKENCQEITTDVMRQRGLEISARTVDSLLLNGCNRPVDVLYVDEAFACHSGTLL
# CHIKV NSP2 FL = Selectivity profile for inhibitors of NSP2Pro chikungunya virus (CHIKV): Full length NSP2 enzyme counterscreen (CHIKV-NSP2). shares compounds with nsP2pro primary. Full-length CHIKV NSP2 protease enzymatic counterscreen. Potency, µM (highest dose often 50.7 µM), inactives show at the highest dose activity change, negative = inhibition, hits mostly inhibitors. 39% of 410 active; note: nearly all actives have a fitted effect of over 65% in size
# Furin counter = Selectivity profile for inhibitors of NSP2Pro chikungunya virus (CHIKV): Human furin counterscreen | shares compounds with nsP2pro primary | Recombinant human furin enzymatic counterscreen, fluorogenic substrate | Potency, µM (titrated, usually from 50.6 µM), without a hit: at the highest dose activity change, negative = inhibition, actives largely listed as inhibitors | 6% of 410 active | AID 1964102, 2024
# NS23 peptide cs = Selectivity profile for inhibitors of NSP2Pro chikungunya virus (CHIKV): Endogenous NS2/3 peptide Counterscreen; Purified CHIKV nsP2 protease, endogenous NS2/3 peptide cleavage; Potency, µM (top dose mostly 51 µM), for inactives: at the highest dose activity change, negative = inhibition, most hits filed as inhibitors; shares compounds with nsP2pro primary; AID 1964103, 2024; 34% of 410 active; note: nearly all actives have a fitted effect of over 55% in size
# Papain counter = Selectivity profile for inhibitors of NSP2Pro chikungunya virus (CHIKV): Papain Counterscreen. shares compounds with nsP2pro primary. purified papain protease activity, enzymatic inhibition. Potency, µM (highest dose often 51 µM), without a hit: top-dose activity change, negative = inhibition, most hits filed as inhibitors. 5% of 410 active
# nsP2pro conf qHTS = Confirmatory qHTS for inhibitors of NSP2Pro chikungunya virus (CHIKV); shares compounds with nsP2pro primary; CHIKV nsP2 protease enzymatic activity, qHTS; Potency, µM (top dose mostly 25.5 µM), without a hit: at the highest dose activity change, negative = inhibition, actives largely listed as inhibitors; 43% of 410 active; AID 1964105, 2024; note: nearly all actives have a fitted effect of over 75% in size
# HCV NS3 counter = Selectivity profile for inhibitors of NSP2Pro chikungunya virus (CHIKV): NS34A-HCV Counterscreen; shares compounds with nsP2pro primary; HCV NS3/4A protease biochemical counterscreen; Potency, µM (top dose mostly 50.9 µM), actives largely listed as inhibitors; 20% of 410 active; AID 1964106, 2024; note: nearly all actives have a fitted effect of over 55% in size
# Starred values were filed as active, the others as inactive; i = inactive; ? = inconclusive; [ ] = remark or other dose. Calls come from the whole dose curve. % is set by controls: 0 for no effect and ±100 for the full control effect; potency is the fitted concentration of half-maximal effect.
SMILES,nsP2pro primary,others
Cc1ccsc1CN1CCc2nc(Nc3ccccc3)ncc2C1,2%,
Cc1ccc(-c2ccc(=O)n(CC(=O)NCCc3ccncc3)n2)cc1,-10%,
COc1cccc(-c2nc3cc(NC(=O)c4ccc(C)c([N+](=O)[O-])c4)ccc3o2)c1,-7%,
O=C(O)[C@H]1OC(O)[C@H](O)[C@@H](O)[C@@H]1O (some centres undefined),-2%,
COC(=O)c1ccc2nc(NC3=NC(c4[nH]ncc4Cl)C4=C(CCCC4=O)N3)oc2c1 (centres undefined),i,
C=CCN1CCN(C(=O)[C@@]23CCCC[C@H]2N(CCC(C)C)C(=O)CC3)CC1,-1%,
O=C(NCC(c1cccnc1)N1CCc2ccccc2C1)c1ccc(F)c(F)c1 (centres undefined),?,nsP2 cell sec=-12%
Cc1ccc(CN2CCC(CNC(=O)NC(C)C)C2)cc1C (centres undefined),2%,
Oc1ccc(NCc2ccccc2OCc2ccc(Cl)cc2)cc1,2.4µM*,nsP2 cell sec=12µM*;CHIKV NSP2 FL=13µM*;Furin counter=-12%;NS23 peptide cs=?;Papain counter=-12%;nsP2pro conf qHTS=?;HCV NS3 counter=13µM*
N#CC1=C2SCN(C3CCCCC3)CN2C(=O)CC1c1ccc(Br)cc1 (centres undefined),0%,
CC(=O)OC1CC2C(C)(C)C(=O)C=CC2(C)C2CC(=O)C3=C(CCC3C3=CC(O)OC3=O)C12C (centres undefined),-16%[10 µM],
CC(C)c1ccccc1-c1ncc(F)c(NCC2CCN(c3cccnc3)CC2)n1,1%,
CC(=O)Nc1ncc(S(=O)(=O)N2CCOCC2)s1,4%,
[O-][n+]1ccccc1SSc1cccc[n+]1[O-],2.7µM*,nsP2 cell sec=?;CHIKV NSP2 FL=8.2µM*;Furin counter=-12%;NS23 peptide cs=9.2µM*;Papain counter=2%;nsP2pro conf qHTS=1.6µM*;HCV NS3 counter=i
CC(C)=CCC1=C(O)c2ccccc2C(=O)C1=O,?,nsP2 cell sec=?;CHIKV NSP2 FL=?;Furin counter=-11%[100 µM];NS23 peptide cs=?;Papain counter=-27%[100 µM];nsP2pro conf qHTS=-31%[50 µM];HCV NS3 counter=i
CC(C)NC(=O)N[C@H]1C[C@H]2C(=O)NC[C@@H](CCC(=O)N3CCN(c4ccccn4)CC3)N2C1,0%,
O=C(Nc1ccc(N2CCN(CCOc3ccc(Cl)cc3)CC2)c(C(=O)O)c1)c1ccc(F)cc1,3.5µM*,nsP2 cell sec=2%;CHIKV NSP2 FL=3.3µM*;Furin counter=?;NS23 peptide cs=8.2µM*;Papain counter=16%;nsP2pro conf qHTS=7.1µM*;HCV NS3 counter=2.1µM*
Cn1nc(C2CCCC2)cc1[C@H]1CN2CC[C@H]1C[C@@H]2CNC(=O)c1cccs1,1%[39.2 µM],
C[C@H](Oc1cc(-n2cnc3ccc(CN4CCN(C)CC4)cc32)sc1C(N)=O)c1ccccc1C(F)(F)F,80%,
Cc1cn2nc(-c3cc(=O)n4cc(N5CCNC6(CC6)C5)ccc4n3)cc(C)c2n1,13%,
O=S(=O)(Nc1nccs1)c1ccc(NCc2cccc(F)c2O)cc1,i,
c1csc(CNc2ccc(N3CCCCC3)cc2)c1,i,
CCCS(=O)(=O)NC[C@H]1C[C@@H]2CCN1C[C@@H]2c1cc(C(CC)CC)nc(-c2ccncc2)n1,-12%,
O=C(O)CCN(O)C(=O)CCCCCCCCC1CC1,7%,
